Where “and” joins values, the source holds several entries; their conditions need not be identical. Equal entries are not always repeated. This is part of a sample that, as a whole, favours compounds with a hit. Of some 83,000 tested, about 20% had one in any assay.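 Cell lines were cultured in 96-well plates, exposed to a single compound concentration, and assessed for percent growth 48 hours later.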 Some compounds were tested as several samples or in several runs, with calls that do not always agree. Calls of active or inactive are those of the source. Rule for the calls: active = growth percent below 10; inactive = the rest.
Key:
Test in all cases: NCI-60 one-dose screen, 48 h (100 = growth as untreated, 0 = no growth, -100 = all killed)
Conditions in all cases: 10 µM unless noted
T-47D breast = tested on: T-47D breast
BT-549 breast = tested on: BT-549 breast
MDA-MB-435 melanoma = tested on: MDA-MB-435 melanoma
SW-620 colon = tested on: SW-620 colon
MCF7 breast = tested on: MCF7 breast
HCT-116 colon = tested on: HCT-116 colon
HCC-2998 colon = tested on: HCC-2998 colon
KM12 colon = tested on: KM12 colon

| SMILES | growth (T-47D breast) | growth (BT-549 breast) | growth (MDA-MB-435 melanoma) | growth (SW-620 colon) | growth (MCF7 breast) | growth (HCT-116 colon) | growth (HCC-2998 colon) | growth (KM12 colon) |
| --- | --- | --- | --- | --- | --- | --- | --- | --- |
| Cc1c(Cl)cccc1NCN1C(=O)c2ccccc2C1=O | 94.4% (inactive) | 106% (inactive) | 104% (inactive) | 110% (inactive) | 97.6% (inactive) | 116% (inactive) | 111% (inactive) | 103% (inactive) |
| O=C(CN1CCN(c2cc3c(cc2F)c(=O)c(C(=O)O)cn3C2CC2)CC1)Nc1ccc(Cl)cc1 | 59.1% (inactive) and 92.4% (inactive) | 55.8% (inactive) | 88.4% (inactive) and 92.1% (inactive) | 101% (inactive) and 110% (inactive) | 94.3% (inactive) and 96.4% (inactive) | 73.1% (inactive) and 99.7% (inactive) | 85.8% (inactive) and 103% (inactive) | 82.9% (inactive) and 93.9% (inactive) |
| CC1CCCC(=O)O1 (centres undefined) | 101% (inactive) and 106% (inactive) | 104% (inactive) and 105% (inactive) | 97.2% (inactive) and 107% (inactive) | 105% (inactive) and 104% (inactive) | 96.3% (inactive) and 101% (inactive) | 105% (inactive) and 94.6% (inactive) | 98.3% (inactive) | 97.7% (inactive) and 106% (inactive) |
| CCN(CC)CCCC(CNc1ccnc2cc(Cl)ccc12)c1ccc(Cl)cc1 (centres undefined) | -41.1% (active) and 114% (inactive) | 10.4% (inactive) and -11.4% (active) | -93.3% (active) and -61.5% (active) | 6.45% (active) and -100% (active) | -31.8% (active) and 70.3% (inactive) | -15.1% (active) and -20.3% (active) | -76.8% (active) and -93.6% (active) | 1.49% (active) and 33.3% (inactive) |
| COc1cc(-c2nccc3cc4c(cc23)OCO4)cc(OC)c1OC | 27.6% (inactive) and 31.9% (inactive) | 56.8% (inactive) | -14.5% (active) and -22.9% (active) | 16.7% (inactive) and 17.5% (inactive) | 20.9% (inactive) and 16.7% (inactive) | 18.7% (inactive) and 25.3% (inactive) | 59.8% (inactive) and 48.4% (inactive) | 32.3% (inactive) and 25% (inactive) |
| CCN(CC)CCCC(C)Nc1cnc(C(=O)Nc2cc(F)cc3cccnc23)cn1 (centres undefined) | 14.3% (inactive) and -49.5% (active) | 77.4% (inactive) and -40.1% (active) | 25.5% (inactive) and 3.24% (active) | 24.3% (inactive) and -78.8% (active) | 2.31% (active) and -37.5% (active) | 9.52% (active) and -66.7% (active) | 66.7% (inactive) and 14.1% (inactive) | 75.3% (inactive) and -92.3% (active) |
| O=C1NC(=O)C2(CCc3ccccc32)N1 (centres undefined) | 92.8% (inactive) and 94.4% (inactive) | 115% (inactive) and 98.1% (inactive) | 107% (inactive) and 129% (inactive) | 117% (inactive) | 92.9% (inactive) and 110% (inactive) | 113% (inactive) and 96.3% (inactive) | 103% (inactive) | 100% (inactive) and 109% (inactive) |
| Nc1cc2c(cc1N)-c1ccccc1C2 | 80.8% (inactive) and 79.5% (inactive) | 64.1% (inactive) and 75.5% (inactive) | 91.6% (inactive) and 94.1% (inactive) | 108% (inactive) and 100% (inactive) | 81.2% (inactive) and 95% (inactive) | 98.8% (inactive) and 100% (inactive) | 102% (inactive) and 90.1% (inactive) | 90% (inactive) and 97.1% (inactive) |
| CCCCCCCCCCCCCCCc1cc(O)ccc1N | -5.74% (active) and -86.4% (active) | -36.3% (active) and 12.7% (inactive) | 99.4% (inactive) and 87.2% (inactive) | 114% (inactive) and 108% (inactive) | 72.2% (inactive) and 35.3% (inactive) | 94.4% (inactive) and 91.4% (inactive) | 96.4% (inactive) and 101% (inactive) | 64.2% (inactive) and 72% (inactive) |
| O=[N+]([O-])c1ccccc1/C=N\Nc1ccccc1 | 48.2% (inactive) and 57.9% (inactive) | 91.1% (inactive) and 97.8% (inactive) | 88.8% (inactive) and 83.6% (inactive) | 95% (inactive) and 93.3% (inactive) | 66.3% (inactive) and 69.4% (inactive) | 79.2% (inactive) and 84.5% (inactive) | 88.6% (inactive) and 91.5% (inactive) | 40.6% (inactive) and 36.1% (inactive) |
| COc1cc(Nc2nc3ccccc3nc2NS(=O)(=O)c2ccc(NC(=O)c3ccc(C)c(OC)c3)cc2)cc(OC)c1 | 35.9% (inactive) and -31.1% (active) | 39.6% (inactive) and -6.94% (active) | 68.3% (inactive) and 3.11% (active) | 52% (inactive) and 28.1% (inactive) | 36.6% (inactive) and 5.28% (active) | 69.9% (inactive) and 18.2% (inactive) | 68.5% (inactive) | 54% (inactive) and 13.9% (inactive) |
| O=C(N/N=C/c1ccc2c(c1)OCO2)c1ccncc1 | 112% (inactive) and 102% (inactive) | 103% (inactive) and 102% (inactive) | 108% (inactive) and 112% (inactive) | 93.6% (inactive) and 98.3% (inactive) | 107% (inactive) and 86.8% (inactive) | 105% (inactive) and 101% (inactive) | 103% (inactive) and 113% (inactive) | 91.9% (inactive) and 103% (inactive) |
| CCN1CCN(CCNc2nccc(-c3c(-c4cccc(O)c4)nc4sccn34)n2)S1(=O)=O | 76.7% (inactive) and 72.5% (inactive) | 72% (inactive) and 83.8% (inactive) | 20% (inactive) and 11% (inactive) | 107% (inactive) and 101% (inactive) | 86.8% (inactive) and 83.6% (inactive) | 53.5% (inactive) and 47.7% (inactive) | 111% (inactive) and 97.1% (inactive) | 52.4% (inactive) and 68.9% (inactive) |
| Cc1ccc(S(=O)(=O)Nc2ccc3cc([N+](=O)[O-])ccc3c2[N+](=O)[O-])cc1 | 65.1% (inactive) and 98.3% (inactive) | 92.3% (inactive) and 95.5% (inactive) | 63.3% (inactive) and 91.7% (inactive) | 91.9% (inactive) and 93.4% (inactive) | 89.7% (inactive) and 97.2% (inactive) | 83.8% (inactive) and 80.7% (inactive) | 73.9% (inactive) and 95.8% (inactive) | 73.5% (inactive) and 91.6% (inactive) |
| NS(=O)(=O)c1cc2c(cc1Cl)NC(C(Cl)Cl)NS2(=O)=O (centres undefined) | 104% (inactive) | 70.5% (inactive) and 102% (inactive) | 101% (inactive) and 104% (inactive) | 110% (inactive) | 93.1% (inactive) and 110% (inactive) | 101% (inactive) and 100% (inactive) | 111% (inactive) | 111% (inactive) |
| Fc1ccccc1Nc1n[nH]c(=S)s1 | 103% (inactive) | 112% (inactive) | 117% (inactive) | 105% (inactive) | 105% (inactive) | 98% (inactive) | 110% (inactive) | 104% (inactive) |
| O=C1c2ccccc2C(=O)c2c(NCCNCCO)ccc(NCCNCCO)c21 | -3.06% (active) and 10.5% (inactive) and 31.6% (inactive) | 6.06% (active) and 86.7% (inactive) and 62.6% (inactive) | 22.6% (inactive) and 43.5% (inactive) and 20.8% (inactive) | 12.2% (inactive) and 27.3% (inactive) and 22.2% (inactive) | -1.56% (active) and 6.38% (active) and 2.38% (active) | -21.4% (active) and 22.7% (inactive) and 17.7% (inactive) | 36.6% (inactive) and 41.1% (inactive) | 8.81% (active) and 41.7% (inactive) and 40.2% (inactive) |
| CC(C(=O)O)n1cc(C#N)c(=O)[nH]c1=O (centres undefined) | 108% (inactive) and 101% (inactive) | 99.4% (inactive) | 94.8% (inactive) and 106% (inactive) | 101% (inactive) and 106% (inactive) | 101% (inactive) and 93% (inactive) | 105% (inactive) | 101% (inactive) and 104% (inactive) | 101% (inactive) and 107% (inactive) |
| O=S1(=O)CC(Br)C(Br)C1 (centres undefined) | 34.5% (inactive) and 63% (inactive) | 77.7% (inactive) and 82.9% (inactive) | 80.5% (inactive) and 95.1% (inactive) | 32.1% (inactive) and 29.8% (inactive) | 56.9% (inactive) and 63.7% (inactive) | 18.2% (inactive) and 66.8% (inactive) | 102% (inactive) and 117% (inactive) | 105% (inactive) and 116% (inactive) |
| Cn1cnc([N+](=O)[O-])c1Sc1ncnc2nc[nH]c12 | 65.4% (inactive) and 79.7% (inactive) | 70.7% (inactive) | 33.7% (inactive) and 35.7% (inactive) | 93.8% (inactive) and 94.7% (inactive) | 36.2% (inactive) and 33.2% (inactive) | 50% (inactive) and 60.1% (inactive) | 64.4% (inactive) and 55% (inactive) | 51.2% (inactive) and 65.2% (inactive) |
| NC(=S)NS(=O)(=O)c1ccc(N)cc1 | 108% (inactive) | 128% (inactive) | 104% (inactive) | 110% (inactive) | 101% (inactive) | 101% (inactive) | 106% (inactive) | 110% (inactive) |
| CC(=O)c1ccc2c(c1)N(CCCN1CCN(CCO)CC1)c1ccccc1S2 | 160% (inactive) and 37.8% (inactive) | 88.1% (inactive) and 44.6% (inactive) | 84.1% (inactive) and -67% (active) | 95% (inactive) and -52.1% (active) | 79.2% (inactive) and -31.2% (active) | 83.9% (inactive) and -11.8% (active) | 102% (inactive) and -55.5% (active) | 105% (inactive) and 2.29% (active) |
| CCN(CC)CCNc1ccc(C)c2sc3ccccc3c(=O)c12 (tested in a mixture with another compound) | 41% (inactive) and 31.5% (inactive) | 46.4% (inactive) and 79.4% (inactive) | 23.9% (inactive) and 28.2% (inactive) | 24% (inactive) and 20.5% (inactive) | 12.2% (inactive) and 5.61% (active) | 19.4% (inactive) and 19.9% (inactive) | 24.6% (inactive) and 20.5% (inactive) | 32.9% (inactive) and 23.9% (inactive) |
| Cc1ccc(S(=O)(=O)Nc2nc3ccccc3nc2Nc2ccc3nsnc3c2)cc1 | 33.6% (inactive) and 62.8% (inactive) | 37% (inactive) and 51.5% (inactive) | 36.3% (inactive) and 66.4% (inactive) | 77.5% (inactive) and 61% (inactive) | 50.9% (inactive) and 50.5% (inactive) | 38.4% (inactive) and 42.2% (inactive) | 42.1% (inactive) | 48.7% (inactive) and 44.1% (inactive) |
| CC(=O)Nc1cccc2c1CCCC2 | 92.7% (inactive) | 97% (inactive) | 103% (inactive) and 110% (inactive) | 108% (inactive) and 107% (inactive) | 92.1% (inactive) and 91.2% (inactive) | 97.5% (inactive) and 102% (inactive) | 99.8% (inactive) and 95.3% (inactive) | 102% (inactive) and 103% (inactive) |
| Nc1ccc(N=Nc2ccc(S(=O)(=O)O)cc2)cc1S(=O)(=O)O | 97.9% (inactive) and 98.3% (inactive) | 120% (inactive) and 148% (inactive) | 108% (inactive) and 101% (inactive) | 115% (inactive) and 97.8% (inactive) | 104% (inactive) and 92.8% (inactive) | 90.2% (inactive) and 114% (inactive) | 105% (inactive) and 94.5% (inactive) | 96.1% (inactive) and 105% (inactive) |
| O[C@H](c1cc(C(F)(F)F)nc2c(C(F)(F)F)cccc12)[C@@H]1CCCCN1 | 43.6% (inactive) and 64% (inactive) | 65.1% (inactive) and 74.8% (inactive) | 64.2% (inactive) and 69% (inactive) | 71% (inactive) and 74.1% (inactive) | 21.3% (inactive) and 13.3% (inactive) | 44.1% (inactive) and 45.2% (inactive) | 74.5% (inactive) and 54.9% (inactive) | 50.7% (inactive) and 43.8% (inactive) |
| Cc1cc(O)c(C(C)C)cc1S(=O)(=O)O (tested in a mixture with another compound) | 89.2% (inactive) and 58.9% (inactive) and 96.5% (inactive) | 96.8% (inactive) and -9.88% (active) and 113% (inactive) | 104% (inactive) and -12.6% (active) and 112% (inactive) | 109% (inactive) and 23.2% (inactive) and 102% (inactive) | 89.5% (inactive) and 4.62% (active) and 81.2% (inactive) | 85.9% (inactive) and 6.36% (active) and 104% (inactive) | 91.7% (inactive) and -59% (active) and 112% (inactive) | 116% (inactive) and 13.2% (inactive) and 113% (inactive) |

Reference: PubChem BioAssay (NCI)
